# From PubChem BioAssay AID1814 (Broad Institute, 2009)
# About 22,000 (7.3%) of roughly 300,000 compounds were called active. About 2% were inconclusive and are not listed. This is one part of a sample in which actives are shown more often than they occur. No stated cut-off is given here; in the data, active means activity score below about -60%; inconclusive means mostly about -28% to -61%; inactive means positive scores.
# Assay: Activators via SNCA 5'UTR binding, MLPCN (AID 1814)
# Details: alpha-synuclein 5'UTR reporter, activators screen; stronger effect = lower value; tested at 7.5 µM
row,SMILES,activity score
1,CC[n+]1cc(C)ccc1/C=C/c1ccc(N(C)C)cc1,90.6% (inactive)
2,COc1ccc(OCC(=O)Nc2cc(C)c(Cl)cc2OC)c([N+](=O)[O-])c1,-102% (active)
3,CCOC(=O)CSC1=C(C#N)C(c2sccc2C)CC(=O)N1 (centres undefined),75% (inactive)
4,Cc1cccc(-n2c(C)cc(/C=N\NC(=O)c3cccs3)c2C)c1,-62.2% (active)
5,O=C(Nc1ccc2sc3ccccc3c(=O)c2c1)c1ccccc1Cl,-135% (active)
6,Cc1ccc(C(=O)NNc2ncnc3ccccc23)cc1,-131% (active)
7,CCSc1nnc(-c2cc3c(s2)-c2ccccc2CC3)o1,-102% (active)
8,O=C(NCc1ccco1)c1sc2cccc(F)c2c1Cl,-99.4% (active)
9,O=C(Nc1ccccc1)Nc1nc2ccccc2s1,-64.8% (active)
10,CS(=O)(=O)N1CCc2cc(C(=O)Nc3ccccc3Br)ccc21,-124% (active)
11,CC1(C)C2CC=C(/C=N/NC(=O)c3ccc(Cl)cc3)C1C2 (centres undefined),-63.4% (active)
12,Clc1cccc(-c2nc3nc4ccccc4nc3n2Cc2ccco2)c1,-77.2% (active)
13,CCC(=O)Nc1ccc(-c2ccc(N3CCCCC3)nn2)cc1,-132% (active)
14,CCc1nnc(NC(=O)c2cccs2)s1,-125% (active)
15,COc1ccc(C(=O)CCc2ccccc2O)c(OC)c1,-128% (active)
16,CC[C@]1(O)C[C@@H]2CN(CCc3c([nH]c4ccccc34)[C@@](C(=O)OC)(c3cc4c(cc3OC)N(C)[C@H]3[C@@](O)(C(=O)OC)[C@H](OC(C)=O)[C@]5(CC)C=CCN6CC[C@]43[C@@H]65)C2)C1,77.2% (inactive)
17,CCCn1c(C)cc(/C=C(\C#N)C(=O)OCC(=O)Nc2cc(OC)c(OC)c(OC)c2)c1C,-103% (active)
18,Cc1cccc(NC(=S)NC(=O)c2ccc(Br)o2)c1,-131% (active)
19,O=C1CCCc2c1[nH]c1ccc(Br)cc21,89% (inactive)
20,CCN(CC)c1ccc(C(=O)OCC(=O)c2ccco2)cc1,-179% (active)
21,CC(=O)NCC(=O)N1CCC(n2nccc2NC(=O)CCCc2ccccc2)CC1,-67.3% (active)
22,COc1ccc(CC(=O)N/N=C(\C)c2ccccn2)cc1,77.7% (inactive)
23,Cc1ccnc2nc(C(=O)Nc3nnc(-c4ccccc4)o3)nn12,-72% (active)
24,Cc1ccc(C)c(NC(CC(=O)c2ccccc2)C(=O)OCC(=O)c2cccs2)c1 (centres undefined),-96.3% (active)
25,O=C(COc1ccc([N+](=O)[O-])cc1)Nc1ccc(N2CCCC2)cc1,-69.6% (active)
26,OC(c1nnc(-c2ccccc2)o1)c1cccs1 (centres undefined),-90.8% (active)
27,CCCCSc1nc2ccccc2[nH]1,-86.8% (active)
28,C=CCN(CC=C)S(=O)(=O)c1ccc(C(=O)Nc2sc3c(c2C(N)=O)CCCCC3)cc1,-70.1% (active)
29,COc1ccc(Cc2nnc(NC(=O)c3ccc(OC)cc3OC)s2)cc1,-62.4% (active)
